# “And” between values parts separate entries of the source, which are not always exact repeats. Identical values can stand only once. Records with an inconclusive call do not appear. Where a call stands in place of a potency, no number is given. The source made the active and inactive calls. Unless noted, calls follow the shape of the full dose curve.
# What was measured:
# [1] = qHTS for Inhibitors of the Functional Ribonucleoprotein Complex (vRNP) of Lassa (LASV) Arenavirus: Viability assay - alamar blue signal for LASV Primary Screen (AID 1347083; calls by dose curve; tested in HEK293 reporter line; also: nearly all actives have a fitted effect of over 80% in size; also: potency is read from the fitted curve at half-maximal effect)
# [2] = qHTS for Inhibitors of the Functional Ribonucleoprotein Complex (vRNP) of Lymphocytic Choriomeningitis Arenaviruses (LCMV): Viability assay - alamar blue signal for LCMV Primary Screen (AID 1347085; calls by dose curve; tested in HEK293 reporter line; also: nearly all actives have a fitted effect of over 80% in size; also: potency is read from the fitted curve at half-maximal effect)
# [3] = Primary qHTS for inhibitors of SARS-S pseudo-typed particle cell entry (AID 1479145); also: nearly all actives have a fitted effect of over 45% in size
# [4] = Primary qHTS for Huh7 cytotoxicity: counterscreen for inhibitors of MERS-S pseudotyped particle cell entry (AID 1479147); settings: outcome: dose series up to 57.1 µM unless noted
# [5] = Primary qHTS for inhibitors of MERS-S pseudo-typed particle cell entry (AID 1479149); also: nearly all actives have a fitted effect of over 60% in size
# [6] = Primary qHTS for Vero E6 cytotoxicity: counterscreen for inhibitors of SARS-S pseudo-typed particle cell entry (AID 1479150); settings: outcome: dose series up to 57.1 µM unless noted
# [7] = Cytotoxicity counterscreen for inhibitors of SARS-CoV-2 cell entry (AID 1645845); also: nearly all actives have a fitted effect of over 50% in size; also: potency is read from the fitted curve at half-maximal effect
# Procedure, shortened: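 ATP-content luminescence (ATPLite 1step, 15 min RT) read after 48 h compound exposure of Expi293F cells stably expressing human ACE2; normalized to cells-only wells and media-only wells.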
# [8] = Primary qHTS to identify inhibitors of SARS-CoV-2 cell entry (AID 1645846); settings: activity change, negative = inhibition: at 57.1 µM (top of the series) unless noted; also: nearly all actives have a fitted effect of over 45% in size; also: potency is read from the fitted curve at half-maximal effect
# Procedure, shortened: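 Entry measured by luciferase signal 48 h after adding SARS-CoV-2-S pseudotyped MLV particles to HEK293-ACE2 cells preincubated 1 h with compounds. Normalisation: bald particles and spike particles.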
# [9] = Confirmatory qHTS for VERO E6 Cytotoxicity Assay: Counterscreen for SARS-CoV-2 CPE Assay (AID 1508605); also: potency is read from the fitted curve at half-maximal effect; nearly all actives have a fitted effect of over 60% in size
# [10] = Confirmatory qHTS for activators (rescue) of SARS-CoV-2 Cytopathic Effect (CPE) (AID 1508606); also: nearly all actives have a fitted effect of over 70% in size
# [11] = Inducers of the Endoplasmic Reticulum Stress Response (ERSR) in human glioma: Validation (AID 504836; active = well fitted curve in the direction sought with a large enough effect; an effect the other way counts as inactive or inconclusive)
# Procedure, shortened: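 ERSR induction read as luciferase luminescence (Bright-Glo, 10 min at room temperature) in stably transfected human U87-MG glioma cells exposed to compounds for 16 h, using GRP78 as sensor.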
# [12] = VSVG counterscreen qHTS to identify inhibitors of SARS-CoV-2 cell entry (AID 1645847); also: potency is read from the fitted curve at half-maximal effect; nearly all actives have a fitted effect of over 65% in size
# Procedure, shortened: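 Luminescence read after 48 h infection at 37 C with VSV-G-pseudotyped MLV particles, following 1 h compound exposure of Expi293F cells stably expressing human ACE2; scaled between bald particle and VSV-G particle wells.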
# [13] = target: Peroxisome proliferator-activated receptor delta (Homo sapiens) (UniProt Q03181); assay: qHTS assay for small molecule agonists of peroxisome proliferator-activated receptor delta signaling (AID 588534)
# Procedure, shortened: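 Agonist-mode qHTS; reporter cells, 5 hrs 37 C pre-incubation; compound titration, 18 hrs 37 C; CCF4 dye, 2 hrs RT; fluorescence read. EC50/efficacy via Hill fit.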
# [14] = Confirmatory qHTS to identify inhibitors of SARS-CoV-2 cell entry (AID 1645844); also: potency is read from the fitted curve at half-maximal effect; nearly all actives have a fitted effect of over 45% in size
# Procedure, shortened: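 Luminescence entry read-out after 48 h: spike-pseudotyped MLV particles (Wuhan-Hu-1, 19-aa C-terminal truncation) added to compound-pretreated (1 h) HEK293-ACE2 cells; Data were normalised to bald PP and spike PP wells.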
# [15] = Validation screen for inhibitors of Lassa infection (AID 463096)
# [16] = Quantitative high throughput screen for delayed death inhibitors of the malarial parasite plastid, 96 hour incubation (AID 488745; active = well fitted curve in the direction sought with a large enough effect; an effect the other way counts as inactive or inconclusive;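 also: luciferase-expressing P. falciparum in erythrocytes at 2% hematocrit and 0.1% parasitemia; nearly all actives have a fitted effect of over 70% in size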)
# Procedure, shortened: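 Readout is firefly luciferase luminescence from an integrated reporter in P. falciparum; lower signal marks inhibited growth. Cultures at 2% hematocrit and 0.1% parasitemia were treated with compound across two generations (96 h, 37 C, 5% CO2).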
# [17] = Quantitative high throughput screen for delayed death inhibitors of the malarial parasite plastid, 48 hour incubation (AID 488752; active = well fitted curve in the direction sought with a large enough effect; an effect the other way counts as inactive or inconclusive; also: nearly all actives have a fitted effect of over 65% in size)
# Procedure, shortened: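 First, compound was pinned into RPMI 1640 medium containing 0.5% Albumax. Next, reporter-parasite-infected erythrocytes were added to 2% hematocrit and 0.1% parasitemia. After 48 h at 37 C under 5% CO2, luciferase detection reagent was added and luminescence read.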
# [18] = target: Bile acid receptor (Homo sapiens) (UniProt Q96RI1); assay: qHTS assay for small molecule agonists of farnesoid X receptor signaling (AID 588527); settings: HEK293T FXR-UAS-bla, beta-lactamase ratio, 16 h; activation: stronger effect = higher value
# Procedure, shortened: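 Agonist-mode beta-lactamase reporter in GeneBLAzer FXR-UAS-bla HEK293T cells, titration up to 92 uM, 16 h exposure at 37 C, CCF4 fluorescence. Response scaled to DMSO (0%) and 100 uM chenodeoxycholic acid (100%), then Hill-fitted for EC50 and efficacy.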
# Sequence of Peroxisome proliferator-activated receptor delta (Homo sapiens) (Q03181 whole entry, looked up): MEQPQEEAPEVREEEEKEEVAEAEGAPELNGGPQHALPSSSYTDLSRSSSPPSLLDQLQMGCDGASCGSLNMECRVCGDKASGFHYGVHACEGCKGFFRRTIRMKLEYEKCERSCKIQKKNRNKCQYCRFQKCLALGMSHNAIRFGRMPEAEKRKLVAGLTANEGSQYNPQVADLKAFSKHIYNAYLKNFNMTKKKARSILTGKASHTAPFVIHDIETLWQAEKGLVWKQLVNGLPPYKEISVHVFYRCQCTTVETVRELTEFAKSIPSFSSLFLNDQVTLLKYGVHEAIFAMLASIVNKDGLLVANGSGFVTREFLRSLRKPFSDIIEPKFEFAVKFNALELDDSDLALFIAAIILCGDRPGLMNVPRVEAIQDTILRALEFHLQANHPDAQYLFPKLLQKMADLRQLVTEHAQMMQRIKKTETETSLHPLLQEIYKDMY
# Sequence of Bile acid receptor (Homo sapiens) (Q96RI1 whole entry, looked up): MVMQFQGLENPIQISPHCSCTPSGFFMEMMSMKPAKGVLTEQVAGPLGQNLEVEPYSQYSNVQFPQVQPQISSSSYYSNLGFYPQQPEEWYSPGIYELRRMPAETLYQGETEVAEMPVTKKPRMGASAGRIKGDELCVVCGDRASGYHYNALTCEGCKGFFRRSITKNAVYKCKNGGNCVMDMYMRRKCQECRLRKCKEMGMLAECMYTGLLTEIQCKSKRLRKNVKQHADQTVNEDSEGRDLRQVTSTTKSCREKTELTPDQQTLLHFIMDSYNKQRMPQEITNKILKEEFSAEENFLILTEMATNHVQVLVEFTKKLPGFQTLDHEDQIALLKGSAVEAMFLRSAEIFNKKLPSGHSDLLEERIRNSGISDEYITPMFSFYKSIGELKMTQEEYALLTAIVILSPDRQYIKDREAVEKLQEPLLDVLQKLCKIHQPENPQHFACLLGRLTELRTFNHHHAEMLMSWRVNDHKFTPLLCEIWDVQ
compound,measurement,setting,value
CC(=O)OCC(=O)[C@@]12OC(C)(C)O[C@@H]1C[C@H]1[C@@H]3C[C@H](F)C4=CC(=O)C=C[C@]4(C)[C@@]3(F)[C@@H](O)C[C@@]12C,Potency,[1],inactive
same,Potency,[2],inactive
same,Potency,[3],inactive
same,outcome,[4],inactive
same,Potency,[5],inactive
same,outcome,[6],inactive
same,Potency,[7],inactive
same,Potency,[8],inactive
Cc1c(C(N)=O)cc([N+](=O)[O-])cc1[N+](=O)[O-],Potency,[1],inactive
same,Potency,[2],inactive
same,Potency,[3],inactive
same,outcome,[4],inactive
same,Potency,[5],inactive
same,outcome,[6],inactive
same,Potency,[7],inactive
same,Potency,[8],inactive
C[C@H](NCc1ccc(OCc2cccc(F)c2)cc1)C(N)=O,Potency,[1],21.7 µM (active)
same,Potency,[2],38.5 µM (active)
same,Potency,[3],inactive
same,outcome,[4],inactive
same,Potency,[5],inactive
same,outcome,[6],inactive
same,Potency,[7],inactive
same,Potency,[8],inactive
O=C(CC12CC3CC(CC(C3)C1)C2)Nc1cccc2nc(NCCNCCO)ccc12,Potency,[1],21.7 µM (active)
same,Potency,[2],24.3 µM (active)
same,Potency,[7],inactive
c1cncc(CN2CCC(n3ncc4c(N5CCOCC5)nc(-c5ccc6[nH]ccc6c5)nc43)CC2)c1,Potency,[1],1.22 µM (active)
same,Potency,[2],2.43 µM (active)
same,Potency,[9],2.51 µM (active)
same,Potency,[10],inactive
COc1cc(/C=C(\C#N)C(=O)Nc2nnc(C(F)(F)F)s2)ccc1OCc1ccc(C(F)(F)F)cc1C(F)(F)F,outcome,[11],inactive
same,Potency,[1],inactive
same,Potency,[2],inactive
same,Potency,[7],inactive
same,Potency,[8],inactive
CCN1CCCC1=O,Potency,[1],inactive
same,Potency,[2],inactive
same,Potency,[3],inactive
same,outcome,[4],inactive
same,Potency,[5],inactive
same,outcome,[6],inactive
same,Potency,[7],inactive
same,Potency,[8],inactive
Cc1ncc(-c2ccnc(Nc3ccc(S(C)(=O)=O)cc3)n2)n1C(C)C,Potency,[1],6.85 µM (active)
same,Potency,[2],13.7 µM (active)
same,"activity change, negative = inhibition",[8],-96.5%
COc1ccc(F)c(F)c1C(=O)c1cnc(NC2CCN(S(C)(=O)=O)CC2)nc1N,Potency,[1],2.73 µM (active)
same,Potency,[2],6.11 µM (active)
same,"activity change, negative = inhibition",[8],-92.2%
same,Potency,[12],0.0681 µM (active)
NC(N)=NC(N)=NCCc1ccccc1,Potency,[13],inactive
same,Potency,[1],inactive
same,Potency,[2],inactive
same,Potency,[7],inactive
same,"activity change, negative = inhibition",[8],-16.7%
CCN(CC)Cc1ccc2cc(COC(=O)Nc3ccc(C(=O)NO)cc3)ccc2c1,Potency,[1],15.3 µM (active)
same,Potency,[2],6.85 µM (active)
same,Potency,[7],10 µM (active)
Nc1nc(N)c(N=O)c(OCC2CCCCC2)n1,outcome,[11],inactive
same,Potency,[1],15.3 µM (active)
same,Potency,[2],21.7 µM (active)
same,Potency,[7],inactive
same,"activity change, negative = inhibition",[8],-7.15%
CC[C@]1(O)C[C@H]2CN(CCC3=c4ccccc4=N[C]3[C@@](C(=O)OC)(c3cc4c(cc3OC)N(C)[C@H]3[C@@](O)(C(N)=O)[C@H](O)[C@]5(CC)C=CCN6CC[C@]43[C@@H]65)C2)C1,Potency,[1],0.0385 µM (active)
same,Potency,[2],0.0109 µM (active)
same,Potency,[3],inactive
same,outcome,[4],inactive
same,Potency,[5],inactive
same,outcome,[6],inactive
same,Potency,[7],inactive
COc1cc2ncnc(Nc3cc(Br)c(O)c(Br)c3)c2cc1OC,Potency,[1],0.611 µM (active)
same,Potency,[2],0.0544 µM (active)
same,Potency,[7],inactive
N#Cc1c(NC(=O)c2cccc3ccccc23)sc2c1CCCC2,Potency,[1],0.769 µM (active)
same,Potency,[2],1.09 µM (active)
same,Potency,[14],1.08 µM (active)
same,"activity change, negative = inhibition",[8],-63.8%
CN(C)CCN1C(=O)c2cccc3cc(N)cc(c23)C1=O,Potency,[1],7.69 µM (active)
same,Potency,[2],6.85 µM (active)
same,Potency,[8],7.08 µM (active)
CC(C)NCC(O)COc1cccc2ccccc12 (stereo unspecified),Potency,[15],inactive
same,Potency,[16],inactive
same,Potency,[17],inactive
same,outcome,[11],inactive
same,activation,[18],0.153% (inactive) and 4.79% (inactive)
same,Potency,[13],inactive
same,Potency,[1],inactive
same,Potency,[2],inactive
CC(C)NC[C@H](O)COc1cccc2ccccc12,outcome,[11],inactive
same,Potency,[1],inactive
same,Potency,[2],inactive
CC(C(=O)O)c1ccc(C(=O)c2cccs2)cc1 (stereo unspecified),Potency,[1],inactive
same,Potency,[2],inactive
same,Potency,[3],inactive
same,outcome,[4],inactive
same,Potency,[5],inactive
same,outcome,[6],inactive
same,Potency,[8],inactive
CN(C)Cc1c(C(=O)NCCOc2ccc(C(=O)NO)cc2)oc2ccccc12,Potency,[1],2.43 µM (active)
same,Potency,[2],1.37 µM (active)
same,Potency,[8],inactive
COc1cc(C(=O)NC2CCN(C)CC2)ccc1Nc1ncc2c(n1)N(C1CCCC1)CCC(=O)N2C(C)C,Potency,[1],27.3 µM (active)
same,Potency,[2],15.3 µM (active)
same,Potency,[8],31.6 µM (active)
CC(C)Oc1ccc(C(=O)N[C@H](CNC(=O)CN(C)C)Cc2ccc(-c3cn4cccc([C@H](C)O)c4n3)cc2)cc1Cl,Potency,[1],1.93 µM (active)
same,Potency,[2],0.968 µM (active)
same,Potency,[7],inactive
CN1CCN2c3ccccc3Cc3ccccc3C2C1 (stereo unspecified),Potency,[15],inactive
same,outcome,[11],inactive
same,Potency,[1],inactive
same,Potency,[2],inactive
same,outcome,[4],inactive
same,Potency,[5],inactive
same,outcome,[6],inactive
same,Potency,[7],inactive

# From PubChem BioAssay (NCATS)
